Laboratory results from PubChem BioAssay AID1159580 (chemical genetic matrix, 2015).
In all, about 5,500 compounds went through this assay and about 2,000 (36%) were called active. Another 18% or so got no clear call; they are omitted. No stated cut-off is given here; in the data, active means normalized growth mostly below about 0.91 (no sharp cut-off); inconclusive means no clear call, values can overlap the other calls; inactive means mostly above about 0.92. The list shows a part of the results.

Test: chemical genetic growth profiling, strain panel (AID 1159580);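 further: tested at 20 µM; growth read once vehicle control cultures reached saturation at 30 °C; 1 = growth at the plate median or of vehicle wells; lower values mean less growth of the strain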
Conditions: S. cerevisiae deletion strains, growth OD
[1] = locus YAR019C, strain CDC15, hits give low values
[2] = locus YBL105C, strain PKC1, hits give low values
[3] = locus YBR135W, strain CKS1, hits give low values
[4] = locus YBR136W, strain MEC1, hits give low values
[5] = locus YBR160W, strain CDC28, hits give low values
[6] = locus YDL017W, strain CDC7, hits give low values
[7] = locus YDL028C, strain MPS1, hits give low values
[8] = locus YDL101C, strain DUN1, hits give low values
[9] = locus YDL108W, strain KIN28, hits give low values
[10] = locus YDL132W, strain cdc53, hits give low values
[11] = locus YDL214C, strain PRR2, hits give low values
[12] = locus YDR052C, strain DBF4, hits give low values
[13] = locus YDR054C, strain cdc34, hits give low values
[14] = locus YDR226W, strain ADK1, hits give low values
[15] = locus YDR477W, strain SNF1, hits give low values
[16] = locus YER123W, strain YCK3, hits give low values
[17] = locus YER133W, strain GLC7, hits give low values
[18] = locus YFL009W, strain cdc4, hits give low values
[19] = locus YFL029C, strain CAK1, hits give low values
[20] = locus YFR003C, strain YPI1, hits give low values
[21] = locus YFR019W, strain FAB1, hits give low values
[22] = locus YFR028C, strain CDC14, hits give low values
[23] = locus YGR040W, strain KSS1, hits give low values
[24] = locus YGR052W, strain FMP48, hits give low values
[25] = locus YGR092W, strain DBF2, hits give low values
[26] = locus YHR030C, strain SLT2, hits give low values
[27] = locus YHR079C, strain IRE1, hits give low values
[28] = locus YHR082C, strain KSP1, hits give low values
[29] = locus YHR205W, strain SCH9, hits give low values
[30] = locus YIL147C, strain SLN1, hits give low values
[31] = locus YJL095W, strain BCK1, hits give low values
[32] = locus YJL128C, strain PBS2, hits give low values
[33] = locus YJL157C, strain FAR1, hits give low values
[34] = locus YJR016C, strain ILV3, hits give low values
[35] = locus YJR066W, strain TOR1 (second series), hits give low values
[36] = locus YJR066W, strain TOR1, hits give low values
[37] = locus YKL048C, strain ELM1, hits give low values
[38] = locus YKL067W, strain YNK1, hits give low values
[39] = locus YKL101W, strain HSL1, hits give low values
[40] = locus YKL193C, strain SDS22, hits give low values
[41] = locus YKL203C, strain TOR2, hits give low values
[42] = locus YLR113W, strain HOG1, hits give low values
[43] = locus YLR133W, strain CKI1, hits give low values
[44] = locus YLR403W, strain SFP1, hits give low values
[45] = locus YML070W, strain DAK1, hits give low values
[46] = locus YMR001C, strain CDC5, hits give low values
[47] = locus YMR205C, strain PFK2 (second series), hits give low values
[48] = locus YMR277W, strain FCP1, hits give low values
[49] = locus YNL006W, strain LST8, hits give low values
[50] = locus YNL020C, strain ARK1, hits give low values
[51] = locus YNL161W, strain CBK1, hits give low values
[52] = locus YNL183C, strain NPR1, hits give low values
[53] = locus YNL207W, strain RIO2, hits give low values
[54] = locus YNL222W, strain SSU72, hits give low values
[55] = locus YNL307C, strain MCK1 (second series), hits give low values
[56] = locus YOL078W, strain AVO1, hits give low values
[57] = locus YOL136C, strain PFK27, hits give low values
[58] = locus YOR061W, strain CKA2, hits give low values
[59] = locus YOR119C, strain RIO1, hits give low values
[60] = locus YOR231W, strain MKK1, hits give low values
[61] = locus YOR329C, strain SCD5, hits give low values
[62] = locus YPL031C, strain PHO85, hits give low values
[63] = locus YPL153C, strain RAD53, hits give low values
[64] = locus YPL204W, strain HRR25, hits give low values
[65] = locus YPL209C, strain IPL1, hits give low values
[66] = locus YPL256C, strain CLN2, hits give low values
[67] = locus YPR025C, strain CCL1, hits give low values
[68] = locus YPR106W, strain ISR1, hits give low values
[69] = locus YPR111W, strain DBF20, hits give low values
[70] = strain NNK1, hits give low values
[71] = strain TSCII, hits give low values

Measured: normalized growth

Cc1c(C)c(C)c(CSC(N)=Nc2ccc(F)cc2)c(C)c1C
active: [42] 0.823
inactive: [1] 0.996 | [2] 0.997 | [3] 0.994 | [4] 0.997 | [5] 0.997 | [6] 0.999 | [7] 0.995 | [8] 1.01 | [9] 0.992 | [10] 1 | [11] 0.944 | [12] 1 | [13] 0.998 | [14] 0.995 | [15] 0.931 | [16] 0.894 | [17] 0.937 | [18] 1.01 | [19] 0.993 | [20] 1 | [21] 0.946 | [22] 1.01 | [23] 0.932 | [24] 0.959 | [25] 0.975 | [26] 0.946 | [27] 0.953 | [28] 1.02 | [29] 0.967 | [30] 0.992 | [31] 0.925 | [32] 0.942 | [33] 0.936 | [34] 0.998 | [35] 0.93 | [36] 1.05 | [37] 0.966 | [38] 0.955 | [39] 0.943 | [40] 0.999 | [41] 0.999 | [43] 0.969 | [44] 0.953 | [45] 0.921 | [46] 0.993 | [47] 0.953 | [48] 1 | [49] 1 | [50] 0.969 | [51] 1 | [52] 1.03 | [53] 0.998 | [54] 1.01 | [55] 0.969 | [56] 0.998 | [57] 0.945 | [58] 0.972 | [59] 1 | [60] 0.97 | [61] 0.996 | [62] 0.929 | [63] 0.942 | [64] 0.95 | [65] 0.999 | [66] 0.902 | [67] 1 | [68] 0.99 | [69] 0.99 | [70] 0.995 | [71] 0.998

NC(=Nc1ccc(F)cc1)SCc1c(Cl)cccc1Cl
inactive: [1] 0.992 | [2] 0.99 | [3] 0.985 | [4] 0.984 | [5] 0.986 | [6] 0.99 | [7] 0.983 | [8] 0.996 | [9] 0.985 | [10] 0.986 | [11] 0.954 | [12] 0.992 | [13] 0.991 | [14] 0.985 | [15] 0.96 | [16] 0.923 | [17] 0.954 | [18] 0.987 | [19] 0.994 | [20] 0.99 | [21] 0.96 | [22] 0.989 | [23] 0.947 | [24] 0.981 | [25] 0.978 | [26] 0.985 | [27] 0.962 | [28] 1.05 | [29] 0.962 | [30] 0.99 | [31] 0.954 | [32] 0.938 | [33] 0.961 | [34] 0.991 | [35] 0.99 | [36] 1.09 | [37] 0.967 | [38] 0.962 | [39] 0.945 | [40] 0.989 | [41] 1.03 | [42] 0.882 | [43] 0.975 | [44] 0.975 | [45] 0.944 | [46] 0.991 | [47] 0.961 | [48] 0.989 | [49] 0.982 | [50] 0.971 | [51] 0.988 | [52] 1.06 | [53] 0.994 | [54] 0.988 | [55] 0.987 | [56] 0.986 | [57] 0.958 | [58] 0.975 | [59] 1.02 | [60] 0.985 | [61] 0.99 | [62] 0.952 | [63] 0.964 | [64] 0.989 | [65] 0.994 | [66] 0.962 | [67] 0.98 | [68] 0.981 | [69] 0.982 | [70] 0.992 | [71] 1
